# Where a chain is given by its changes, count along the chain named.
# Legend:
# Assay in all cases: PBM; 200 nM protein, PBS
# Details in all cases: dsDNA, one strand shown
# [1] = target: T1, NKX2-6 (Homo sapiens, UniProt A6NCS4 118-204, R150C)
# T1 sequence: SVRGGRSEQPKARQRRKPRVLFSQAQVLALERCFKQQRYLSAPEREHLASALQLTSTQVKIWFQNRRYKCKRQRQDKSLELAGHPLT
# [2] = target: NKX3-2 (Homo sapiens, UniProt P78367 192-278, P234S)
# [3] = target: NKX3-2 (Homo sapiens, UniProt P78367 192-278)
# [4] = target: HOXC9 (Homo sapiens, UniProt P31274 178-260)
# HOXC9 (Homo sapiens, UniProt P31274 178-260), sequence (P31274 178-260): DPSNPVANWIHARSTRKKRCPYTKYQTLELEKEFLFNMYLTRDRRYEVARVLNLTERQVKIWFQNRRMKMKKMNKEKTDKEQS
# [5] = target: MSX2 (Homo sapiens, UniProt P35548 130-214)
# MSX2 (Homo sapiens, UniProt P35548 130-214), sequence (P35548 130-214): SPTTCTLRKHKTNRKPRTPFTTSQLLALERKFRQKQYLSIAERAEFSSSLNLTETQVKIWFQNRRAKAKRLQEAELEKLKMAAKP
# [6] = target: HOXC9 (Homo sapiens, UniProt P31274 178-260, R222W)
# HOXC9 (Homo sapiens, UniProt P31274 178-260, R222W), sequence (P31274 178-260 R222W): as the sequence (P31274 178-260) above, with R45W counted along it
# [7] = target: MSX2 (Homo sapiens, UniProt P35548 130-214, F161Y)
# MSX2 (Homo sapiens, UniProt P35548 130-214, F161Y), sequence (P35548 130-214 F161Y): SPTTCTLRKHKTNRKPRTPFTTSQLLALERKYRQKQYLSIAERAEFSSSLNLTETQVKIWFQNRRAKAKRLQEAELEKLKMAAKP
# [8] = target: PROP1 (Homo sapiens, UniProt O75360 56-141)
# PROP1 (Homo sapiens, UniProt O75360 56-141), sequence (O75360 56-141): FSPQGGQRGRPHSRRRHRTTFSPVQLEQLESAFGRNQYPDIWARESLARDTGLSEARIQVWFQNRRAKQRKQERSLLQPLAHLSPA
# [9] = target: PROP1 (Homo sapiens, UniProt O75360 56-141, R99H)
# PROP1 (Homo sapiens, UniProt O75360 56-141, R99H), sequence (O75360 56-141 R99H): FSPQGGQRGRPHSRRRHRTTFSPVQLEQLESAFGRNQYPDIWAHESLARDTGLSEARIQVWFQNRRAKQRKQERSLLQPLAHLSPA
# [10] = target: PROP1 (Homo sapiens, UniProt O75360 56-141, F88S)
# PROP1 (Homo sapiens, UniProt O75360 56-141, F88S), sequence (O75360 56-141 F88S): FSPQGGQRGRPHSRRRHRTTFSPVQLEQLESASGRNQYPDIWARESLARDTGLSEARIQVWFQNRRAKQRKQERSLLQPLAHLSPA
# [11] = target: PITX2 (Homo sapiens, UniProt Q99697 72-157)
# [12] = target: T2, NKX2-6 (Homo sapiens, UniProt A6NCS4 118-204, F151L)
# T2 sequence: T1 sequence with C33R, F34L
# [13] = target: MSX2 (Homo sapiens, UniProt P35548 130-214, R199I)
# MSX2 (Homo sapiens, UniProt P35548 130-214, R199I), sequence (P35548 130-214 R199I): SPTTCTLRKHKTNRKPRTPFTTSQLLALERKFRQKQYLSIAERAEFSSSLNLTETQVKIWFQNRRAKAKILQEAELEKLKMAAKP
# [14] = target: ALX3 (Homo sapiens, UniProt O95076 139-225, N203Q)
# ALX3 (Homo sapiens, UniProt O95076 139-225, N203Q), sequence (O95076 139-225 N203Q): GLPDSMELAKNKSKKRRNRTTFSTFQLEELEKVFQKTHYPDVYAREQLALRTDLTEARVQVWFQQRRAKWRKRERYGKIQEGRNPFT
# [15] = target: HOXD13 (Homo sapiens, UniProt P35453 263-343, T313R)
# HOXD13 (Homo sapiens, UniProt P35453 263-343, T313R), sequence (P35453 263-343 T313R): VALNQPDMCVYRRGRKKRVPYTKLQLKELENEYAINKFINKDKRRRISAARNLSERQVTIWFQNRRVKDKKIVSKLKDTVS
# [16] = target: HOXD13 (Homo sapiens, UniProt P35453 263-343)
# HOXD13 (Homo sapiens, UniProt P35453 263-343), sequence (P35453 263-343): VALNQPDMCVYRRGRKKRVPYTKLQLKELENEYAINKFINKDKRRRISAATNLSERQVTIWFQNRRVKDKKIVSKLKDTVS
# [17] = target: ALX3 (Homo sapiens, UniProt O95076 139-225)
# ALX3 (Homo sapiens, UniProt O95076 139-225), sequence (O95076 139-225): as the sequence (O95076 139-225 N203Q) above, with Q65N counted along it
# [18] = target: ALX3 (Homo sapiens, UniProt O95076 139-225, L168Q)
# ALX3 (Homo sapiens, UniProt O95076 139-225, L168Q), sequence (O95076 139-225 L168Q): as the sequence (O95076 139-225 N203Q) above, with L30Q, Q65N counted along it
# [19] = target: HOXD13 (Homo sapiens, UniProt P35453 263-343, T313A)
# HOXD13 (Homo sapiens, UniProt P35453 263-343, T313A), sequence (P35453 263-343 T313A): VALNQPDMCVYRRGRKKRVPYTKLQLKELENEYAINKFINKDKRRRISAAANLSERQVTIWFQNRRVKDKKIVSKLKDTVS
# [20] = target: ALX3 (Homo sapiens, UniProt O95076 139-225, L168V)
# ALX3 (Homo sapiens, UniProt O95076 139-225, L168V), sequence (O95076 139-225 L168V): as the sequence (O95076 139-225 N203Q) above, with L30V, Q65N counted along it
# [21] = target: ALX3 (Homo sapiens, UniProt O95076 139-225, N203S)
# ALX3 (Homo sapiens, UniProt O95076 139-225, N203S), sequence (O95076 139-225 N203S): as the sequence (O95076 139-225 N203Q) above, with Q65S counted along it
# [22] = target: T3, NKX2-6 (Homo sapiens, UniProt A6NCS4 118-204)
# T3 sequence: T1 sequence with C33R
# NKX3-2 (Homo sapiens, UniProt P78367 192-278), sequence (P78367 192-278): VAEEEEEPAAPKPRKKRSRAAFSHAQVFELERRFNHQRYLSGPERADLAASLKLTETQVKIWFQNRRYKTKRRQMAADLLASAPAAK
# NKX3-2 (Homo sapiens, UniProt P78367 192-278, P234S), sequence (P78367 192-278 P234S): as the sequence (P78367 192-278) above, with P43S counted along it
sequence,measurement,setting,value
AAGTACAT,binding signal,[1],"11.6 upbm affinity estimate (log intensity, higher = more binding, comparable within an allelic series)"
same,binding signal,[2],"12.4 upbm affinity estimate (log intensity, higher = more binding, comparable within an allelic series)"
same,binding signal,[3],"12.6 upbm affinity estimate (log intensity, higher = more binding, comparable within an allelic series)"
ACCCTTAT,binding signal,[4],"10.8 upbm affinity estimate (log intensity, higher = more binding, comparable within an allelic series)"
same,binding signal,[5],"10.8 upbm affinity estimate (log intensity, higher = more binding, comparable within an allelic series)"
same,binding signal,[6],"10.2 upbm affinity estimate (log intensity, higher = more binding, comparable within an allelic series)"
same,binding signal,[7],"10.7 upbm affinity estimate (log intensity, higher = more binding, comparable within an allelic series)"
ACCTGGTG,binding signal,[1],"9.61 upbm affinity estimate (log intensity, higher = more binding, comparable within an allelic series)"
same,binding signal,[8],"6.8 upbm affinity estimate (log intensity, higher = more binding, comparable within an allelic series)"
same,binding signal,[9],"6.74 upbm affinity estimate (log intensity, higher = more binding, comparable within an allelic series)"
same,binding signal,[10],"6.77 upbm affinity estimate (log intensity, higher = more binding, comparable within an allelic series)"
GAACATTC,binding signal,[4],"10.5 upbm affinity estimate (log intensity, higher = more binding, comparable within an allelic series)"
GCCGACCA,binding signal,[1],"9.61 upbm affinity estimate (log intensity, higher = more binding, comparable within an allelic series)"
same,binding signal,[11],"7.83 upbm affinity estimate (log intensity, higher = more binding, comparable within an allelic series)"
ACAAGTGC,binding signal,[1],"11.5 upbm affinity estimate (log intensity, higher = more binding, comparable within an allelic series)"
same,binding signal,[12],"10.6 upbm affinity estimate (log intensity, higher = more binding, comparable within an allelic series)"
AAGTGGCA,binding signal,[1],"11.6 upbm affinity estimate (log intensity, higher = more binding, comparable within an allelic series)"
same,binding signal,[2],"12.6 upbm affinity estimate (log intensity, higher = more binding, comparable within an allelic series)"
same,binding signal,[3],"12.7 upbm affinity estimate (log intensity, higher = more binding, comparable within an allelic series)"
TATCTCAA,binding signal,[4],"11 upbm affinity estimate (log intensity, higher = more binding, comparable within an allelic series)"
CCAATCAA,binding signal,[13],"11 upbm affinity estimate (log intensity, higher = more binding, comparable within an allelic series)"
CCGTGCCG,binding signal,[1],"9.27 upbm affinity estimate (log intensity, higher = more binding, comparable within an allelic series)"
same,binding signal,[14],"7.7 upbm affinity estimate (log intensity, higher = more binding, comparable within an allelic series)"
same,binding signal,[15],"9.53 upbm affinity estimate (log intensity, higher = more binding, comparable within an allelic series)"
same,binding signal,[16],"9.45 upbm affinity estimate (log intensity, higher = more binding, comparable within an allelic series)"
same,binding signal,[17],"7.7 upbm affinity estimate (log intensity, higher = more binding, comparable within an allelic series)"
same,binding signal,[18],"7.76 upbm affinity estimate (log intensity, higher = more binding, comparable within an allelic series)"
same,binding signal,[19],"9.84 upbm affinity estimate (log intensity, higher = more binding, comparable within an allelic series)"
same,binding signal,[20],"7.72 upbm affinity estimate (log intensity, higher = more binding, comparable within an allelic series)"
same,binding signal,[21],"7.71 upbm affinity estimate (log intensity, higher = more binding, comparable within an allelic series)"
GACCCGAC,binding signal,[1],"9.44 upbm affinity estimate (log intensity, higher = more binding, comparable within an allelic series)"
same,binding signal,[2],"10.7 upbm affinity estimate (log intensity, higher = more binding, comparable within an allelic series)"
same,binding signal,[3],"10.7 upbm affinity estimate (log intensity, higher = more binding, comparable within an allelic series)"
TACACTCA,binding signal,[1],"11.1 upbm affinity estimate (log intensity, higher = more binding, comparable within an allelic series)"
same,binding signal,[2],"11.9 upbm affinity estimate (log intensity, higher = more binding, comparable within an allelic series)"
same,binding signal,[3],"12 upbm affinity estimate (log intensity, higher = more binding, comparable within an allelic series)"
AAGTGGTG,binding signal,[1],"11.6 upbm affinity estimate (log intensity, higher = more binding, comparable within an allelic series)"
same,binding signal,[2],"12.7 upbm affinity estimate (log intensity, higher = more binding, comparable within an allelic series)"
same,binding signal,[3],"12.8 upbm affinity estimate (log intensity, higher = more binding, comparable within an allelic series)"
GGGGGACC,binding signal,[1],"8.9 upbm affinity estimate (log intensity, higher = more binding, comparable within an allelic series)"
same,binding signal,[22],"9.01 upbm affinity estimate (log intensity, higher = more binding, comparable within an allelic series)"
same,binding signal,[12],"8.91 upbm affinity estimate (log intensity, higher = more binding, comparable within an allelic series)"
CGTAACGC,binding signal,[4],"10.6 upbm affinity estimate (log intensity, higher = more binding, comparable within an allelic series)"
ATCACTTA,binding signal,[1],"11.6 upbm affinity estimate (log intensity, higher = more binding, comparable within an allelic series)"
same,binding signal,[22],"13.3 upbm affinity estimate (log intensity, higher = more binding, comparable within an allelic series)"
same,binding signal,[12],"10.4 upbm affinity estimate (log intensity, higher = more binding, comparable within an allelic series)"
ATTGCACA,binding signal,[4],"10.8 upbm affinity estimate (log intensity, higher = more binding, comparable within an allelic series)"
GATAATCA,binding signal,[13],"10.9 upbm affinity estimate (log intensity, higher = more binding, comparable within an allelic series)"
GAGGAAGC,binding signal,[13],"9.59 upbm affinity estimate (log intensity, higher = more binding, comparable within an allelic series)"
same,binding signal,[5],"9.52 upbm affinity estimate (log intensity, higher = more binding, comparable within an allelic series)"
same,binding signal,[7],"9.52 upbm affinity estimate (log intensity, higher = more binding, comparable within an allelic series)"
ATAATCAC,binding signal,[13],"11.1 upbm affinity estimate (log intensity, higher = more binding, comparable within an allelic series)"

# Source: publication PMC11006913
